Assays:
Assay in all cases: log2 ratio of Biotin-Ahx-Ub-VS probe labelling (fragment/DMSO); higher = less target engagement (more negative = stronger competition), active = hit call of the paper (q ≤ 0.05, log2 ratio ≤ -1)
Settings in all cases: compound concentration: 200 uM; treatment time: 3 h
USP42 = biological target: T1, USP42 (UniProt Q9H9J4)
T1 sequence (whole entry): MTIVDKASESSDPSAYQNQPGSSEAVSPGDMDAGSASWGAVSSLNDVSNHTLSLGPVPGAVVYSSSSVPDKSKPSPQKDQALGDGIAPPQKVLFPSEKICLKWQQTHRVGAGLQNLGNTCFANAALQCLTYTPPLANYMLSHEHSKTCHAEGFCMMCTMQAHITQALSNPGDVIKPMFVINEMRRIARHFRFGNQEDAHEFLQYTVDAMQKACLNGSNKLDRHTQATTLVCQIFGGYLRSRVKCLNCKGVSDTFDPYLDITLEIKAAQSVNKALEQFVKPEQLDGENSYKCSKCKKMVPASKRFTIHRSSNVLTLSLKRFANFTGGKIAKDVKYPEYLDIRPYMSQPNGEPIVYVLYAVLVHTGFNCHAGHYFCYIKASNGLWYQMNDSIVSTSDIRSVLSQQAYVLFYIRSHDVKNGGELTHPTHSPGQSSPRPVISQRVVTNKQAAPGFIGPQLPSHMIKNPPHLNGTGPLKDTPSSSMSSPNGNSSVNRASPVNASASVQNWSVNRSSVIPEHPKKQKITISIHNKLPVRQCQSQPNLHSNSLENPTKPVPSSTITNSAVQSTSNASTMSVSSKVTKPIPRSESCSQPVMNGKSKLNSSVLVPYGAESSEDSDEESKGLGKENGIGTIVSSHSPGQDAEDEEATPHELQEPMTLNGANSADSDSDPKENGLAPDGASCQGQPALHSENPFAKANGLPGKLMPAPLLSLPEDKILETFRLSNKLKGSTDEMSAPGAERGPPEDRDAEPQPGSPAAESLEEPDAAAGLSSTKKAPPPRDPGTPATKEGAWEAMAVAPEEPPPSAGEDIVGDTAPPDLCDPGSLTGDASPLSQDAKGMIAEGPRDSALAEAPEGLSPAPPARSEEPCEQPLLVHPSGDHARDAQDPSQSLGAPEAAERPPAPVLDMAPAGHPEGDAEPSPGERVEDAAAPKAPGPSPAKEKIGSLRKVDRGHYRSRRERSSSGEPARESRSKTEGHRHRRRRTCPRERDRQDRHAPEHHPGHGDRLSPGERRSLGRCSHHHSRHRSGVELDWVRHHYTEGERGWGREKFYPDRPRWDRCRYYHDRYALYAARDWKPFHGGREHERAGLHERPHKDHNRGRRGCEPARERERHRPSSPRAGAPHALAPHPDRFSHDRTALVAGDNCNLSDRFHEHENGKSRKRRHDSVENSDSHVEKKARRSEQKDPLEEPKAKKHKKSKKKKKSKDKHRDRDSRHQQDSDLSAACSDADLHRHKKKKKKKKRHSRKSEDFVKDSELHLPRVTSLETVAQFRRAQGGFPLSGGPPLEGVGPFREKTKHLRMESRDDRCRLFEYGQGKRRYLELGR
Method in brief: (§1)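 Using Biotin-Ahx-Ub-VS at 0.5 µM final for 1 h, DUBs were labelled in HEK293T lysate (495 µg per sample) that had first been treated in triplicate with fragment at 200 µM or vehicle for 3 h. NeutrAvidin enrichment, LysC and trypsin digestion and diaPASEF LC-MS/MS followed. Spectronaut label-free quantities were global-median-normalised. Values are average log2 fragment/vehicle ratios by unpaired t-test, using proteins with ≥2 unique peptides.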

USP46 = USP46 (UniProt P62068)
USP46, sequence (P62068 whole entry): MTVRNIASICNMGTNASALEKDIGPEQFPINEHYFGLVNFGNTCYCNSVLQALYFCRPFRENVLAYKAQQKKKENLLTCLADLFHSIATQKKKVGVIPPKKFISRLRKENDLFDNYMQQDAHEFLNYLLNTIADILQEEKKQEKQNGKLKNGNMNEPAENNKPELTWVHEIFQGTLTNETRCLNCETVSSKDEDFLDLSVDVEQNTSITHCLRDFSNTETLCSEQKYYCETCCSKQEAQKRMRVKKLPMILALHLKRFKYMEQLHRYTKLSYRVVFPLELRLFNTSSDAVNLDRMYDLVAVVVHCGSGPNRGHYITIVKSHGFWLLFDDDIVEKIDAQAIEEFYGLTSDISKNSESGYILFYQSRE
Method in brief: as §1

USP47 = biological target: T2, USP47 (UniProt Q96K76)
T2 sequence (whole entry): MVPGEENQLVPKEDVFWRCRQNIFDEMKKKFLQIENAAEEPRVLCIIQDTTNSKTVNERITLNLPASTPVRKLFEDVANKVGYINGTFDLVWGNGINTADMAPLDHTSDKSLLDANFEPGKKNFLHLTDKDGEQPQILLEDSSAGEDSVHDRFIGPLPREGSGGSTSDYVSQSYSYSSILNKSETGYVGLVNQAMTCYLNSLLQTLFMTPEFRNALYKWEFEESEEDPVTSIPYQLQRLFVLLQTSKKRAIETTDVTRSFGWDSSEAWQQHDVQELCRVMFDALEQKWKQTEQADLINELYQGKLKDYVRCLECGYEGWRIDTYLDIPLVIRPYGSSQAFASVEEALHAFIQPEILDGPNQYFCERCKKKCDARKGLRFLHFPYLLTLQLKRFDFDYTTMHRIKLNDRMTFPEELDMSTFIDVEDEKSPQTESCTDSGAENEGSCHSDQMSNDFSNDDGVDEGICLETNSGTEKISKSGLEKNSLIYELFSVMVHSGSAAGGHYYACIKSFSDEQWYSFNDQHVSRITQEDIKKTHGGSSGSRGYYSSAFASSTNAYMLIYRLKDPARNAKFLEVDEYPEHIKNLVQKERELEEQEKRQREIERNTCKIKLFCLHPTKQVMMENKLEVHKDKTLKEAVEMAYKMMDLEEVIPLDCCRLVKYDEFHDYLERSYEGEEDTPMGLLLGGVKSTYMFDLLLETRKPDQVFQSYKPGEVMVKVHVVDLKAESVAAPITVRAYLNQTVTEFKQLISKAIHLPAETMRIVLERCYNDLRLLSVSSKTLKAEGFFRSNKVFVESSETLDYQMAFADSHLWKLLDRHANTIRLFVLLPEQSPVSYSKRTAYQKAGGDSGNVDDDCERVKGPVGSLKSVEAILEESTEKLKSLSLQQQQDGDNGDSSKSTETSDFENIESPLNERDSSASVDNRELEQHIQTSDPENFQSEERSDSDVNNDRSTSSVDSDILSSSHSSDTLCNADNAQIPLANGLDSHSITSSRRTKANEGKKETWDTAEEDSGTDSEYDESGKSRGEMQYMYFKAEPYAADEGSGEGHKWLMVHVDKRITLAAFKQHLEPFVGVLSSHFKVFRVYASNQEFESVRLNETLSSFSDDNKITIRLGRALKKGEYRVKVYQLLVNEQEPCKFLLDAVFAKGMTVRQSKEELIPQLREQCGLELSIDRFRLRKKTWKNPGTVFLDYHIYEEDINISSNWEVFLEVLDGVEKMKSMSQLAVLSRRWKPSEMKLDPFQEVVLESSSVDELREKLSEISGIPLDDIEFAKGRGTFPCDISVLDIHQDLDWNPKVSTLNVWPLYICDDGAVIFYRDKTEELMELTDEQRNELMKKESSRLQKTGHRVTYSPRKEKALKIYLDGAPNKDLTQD
Method in brief: as §1

USP48 = biological target: T3, USP48 (UniProt Q86UV5)
T3 sequence (whole entry): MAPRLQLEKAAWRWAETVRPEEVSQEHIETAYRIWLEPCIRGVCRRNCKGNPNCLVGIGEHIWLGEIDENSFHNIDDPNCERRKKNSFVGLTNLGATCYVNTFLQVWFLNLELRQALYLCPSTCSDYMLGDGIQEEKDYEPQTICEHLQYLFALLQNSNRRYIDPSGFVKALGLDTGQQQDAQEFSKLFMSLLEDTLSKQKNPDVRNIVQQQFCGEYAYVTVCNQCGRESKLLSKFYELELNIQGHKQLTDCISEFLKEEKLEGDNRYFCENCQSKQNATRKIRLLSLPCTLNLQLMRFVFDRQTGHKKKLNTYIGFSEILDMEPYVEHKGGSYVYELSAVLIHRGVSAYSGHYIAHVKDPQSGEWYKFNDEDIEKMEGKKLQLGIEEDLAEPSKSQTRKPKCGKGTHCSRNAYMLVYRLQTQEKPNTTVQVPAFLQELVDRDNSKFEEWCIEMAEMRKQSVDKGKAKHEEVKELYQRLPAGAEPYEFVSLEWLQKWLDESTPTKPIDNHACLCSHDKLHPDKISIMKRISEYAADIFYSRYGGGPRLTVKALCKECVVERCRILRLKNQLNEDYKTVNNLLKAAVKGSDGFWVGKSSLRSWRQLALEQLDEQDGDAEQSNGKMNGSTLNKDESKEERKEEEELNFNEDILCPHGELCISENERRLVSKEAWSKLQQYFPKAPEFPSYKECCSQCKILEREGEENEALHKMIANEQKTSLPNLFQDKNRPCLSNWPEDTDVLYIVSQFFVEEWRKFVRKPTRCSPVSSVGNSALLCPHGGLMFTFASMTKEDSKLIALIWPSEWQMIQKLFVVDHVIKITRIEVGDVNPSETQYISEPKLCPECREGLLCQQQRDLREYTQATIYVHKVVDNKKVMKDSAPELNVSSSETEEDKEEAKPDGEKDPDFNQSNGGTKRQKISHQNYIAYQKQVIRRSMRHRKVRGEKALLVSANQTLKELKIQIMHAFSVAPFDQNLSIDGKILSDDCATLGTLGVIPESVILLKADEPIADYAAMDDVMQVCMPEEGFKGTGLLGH
Method in brief: as §1

USP5 = biological target: T4, USP5 (UniProt P45974)
T4 sequence (whole entry): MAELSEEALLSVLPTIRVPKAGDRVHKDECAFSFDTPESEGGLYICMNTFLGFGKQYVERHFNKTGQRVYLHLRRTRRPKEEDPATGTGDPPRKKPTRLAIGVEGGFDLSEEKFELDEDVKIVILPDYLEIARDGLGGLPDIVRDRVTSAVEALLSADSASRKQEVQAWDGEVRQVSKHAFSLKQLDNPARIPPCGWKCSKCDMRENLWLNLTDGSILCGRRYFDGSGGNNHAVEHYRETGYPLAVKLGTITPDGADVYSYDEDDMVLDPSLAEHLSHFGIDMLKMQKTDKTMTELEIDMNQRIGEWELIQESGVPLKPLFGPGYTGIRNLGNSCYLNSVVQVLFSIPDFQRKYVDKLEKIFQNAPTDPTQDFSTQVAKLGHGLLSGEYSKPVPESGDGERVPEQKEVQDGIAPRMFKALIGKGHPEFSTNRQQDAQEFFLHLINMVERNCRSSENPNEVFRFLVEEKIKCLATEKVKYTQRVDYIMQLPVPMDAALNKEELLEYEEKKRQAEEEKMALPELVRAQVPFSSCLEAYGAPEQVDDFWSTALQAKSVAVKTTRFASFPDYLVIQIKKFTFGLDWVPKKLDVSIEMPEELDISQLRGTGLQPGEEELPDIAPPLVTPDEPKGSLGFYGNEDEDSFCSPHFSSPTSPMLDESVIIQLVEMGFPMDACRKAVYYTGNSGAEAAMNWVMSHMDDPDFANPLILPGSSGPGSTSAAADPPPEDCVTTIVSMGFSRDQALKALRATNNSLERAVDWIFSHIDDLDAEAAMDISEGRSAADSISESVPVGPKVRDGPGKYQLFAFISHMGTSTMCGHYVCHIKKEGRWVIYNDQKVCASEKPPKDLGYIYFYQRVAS
Method in brief: as §1

USP54 = USP54 (UniProt Q70EL1)
USP54, sequence (Q70EL1 whole entry): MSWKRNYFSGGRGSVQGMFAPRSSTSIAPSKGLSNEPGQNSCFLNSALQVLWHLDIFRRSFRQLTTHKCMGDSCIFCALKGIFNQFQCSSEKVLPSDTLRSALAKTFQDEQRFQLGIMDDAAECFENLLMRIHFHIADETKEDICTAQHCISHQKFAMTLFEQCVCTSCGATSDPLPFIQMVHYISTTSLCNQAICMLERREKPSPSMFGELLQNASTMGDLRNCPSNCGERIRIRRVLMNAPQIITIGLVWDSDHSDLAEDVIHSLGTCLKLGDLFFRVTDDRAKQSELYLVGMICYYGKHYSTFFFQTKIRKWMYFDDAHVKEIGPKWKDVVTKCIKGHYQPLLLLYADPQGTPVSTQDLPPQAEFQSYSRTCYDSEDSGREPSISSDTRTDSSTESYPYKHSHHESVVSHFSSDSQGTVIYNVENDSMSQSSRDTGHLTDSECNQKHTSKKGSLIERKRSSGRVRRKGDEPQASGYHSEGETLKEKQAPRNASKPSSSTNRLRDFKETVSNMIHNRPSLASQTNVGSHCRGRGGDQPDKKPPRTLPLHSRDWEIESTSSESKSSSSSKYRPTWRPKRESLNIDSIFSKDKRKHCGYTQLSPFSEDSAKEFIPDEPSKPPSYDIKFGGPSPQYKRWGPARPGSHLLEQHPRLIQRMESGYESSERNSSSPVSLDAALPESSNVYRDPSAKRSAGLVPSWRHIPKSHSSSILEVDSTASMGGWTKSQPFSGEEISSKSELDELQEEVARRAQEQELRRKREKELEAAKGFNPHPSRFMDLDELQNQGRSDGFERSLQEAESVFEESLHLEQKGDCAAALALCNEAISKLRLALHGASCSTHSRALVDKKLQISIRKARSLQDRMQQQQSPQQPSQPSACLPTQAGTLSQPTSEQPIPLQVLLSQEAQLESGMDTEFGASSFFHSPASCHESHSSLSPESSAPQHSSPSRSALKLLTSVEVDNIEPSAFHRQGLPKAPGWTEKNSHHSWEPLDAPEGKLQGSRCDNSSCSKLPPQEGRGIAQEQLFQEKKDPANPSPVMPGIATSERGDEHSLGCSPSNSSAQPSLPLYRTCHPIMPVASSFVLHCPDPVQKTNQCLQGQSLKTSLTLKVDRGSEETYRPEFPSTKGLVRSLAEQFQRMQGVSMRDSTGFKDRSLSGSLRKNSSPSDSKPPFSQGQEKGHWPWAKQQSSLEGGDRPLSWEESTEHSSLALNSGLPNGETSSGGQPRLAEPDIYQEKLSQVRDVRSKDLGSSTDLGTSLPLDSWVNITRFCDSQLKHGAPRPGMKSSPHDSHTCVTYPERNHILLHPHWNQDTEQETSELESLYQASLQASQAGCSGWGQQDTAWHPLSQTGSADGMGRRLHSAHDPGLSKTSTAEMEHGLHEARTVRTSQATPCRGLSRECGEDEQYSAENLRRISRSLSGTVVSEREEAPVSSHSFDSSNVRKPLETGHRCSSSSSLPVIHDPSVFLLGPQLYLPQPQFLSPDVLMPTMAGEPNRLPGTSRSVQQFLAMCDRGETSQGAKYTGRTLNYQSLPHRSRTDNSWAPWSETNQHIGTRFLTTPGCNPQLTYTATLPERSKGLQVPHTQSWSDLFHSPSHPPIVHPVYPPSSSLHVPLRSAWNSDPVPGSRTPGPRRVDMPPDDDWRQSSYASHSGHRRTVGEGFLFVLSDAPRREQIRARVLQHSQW
Method in brief: as §1

USP7 = USP7 (UniProt Q93009)
Method in brief: as §1

USP8 = biological target: T5, USP8 (UniProt P40818)
T5 sequence (whole entry): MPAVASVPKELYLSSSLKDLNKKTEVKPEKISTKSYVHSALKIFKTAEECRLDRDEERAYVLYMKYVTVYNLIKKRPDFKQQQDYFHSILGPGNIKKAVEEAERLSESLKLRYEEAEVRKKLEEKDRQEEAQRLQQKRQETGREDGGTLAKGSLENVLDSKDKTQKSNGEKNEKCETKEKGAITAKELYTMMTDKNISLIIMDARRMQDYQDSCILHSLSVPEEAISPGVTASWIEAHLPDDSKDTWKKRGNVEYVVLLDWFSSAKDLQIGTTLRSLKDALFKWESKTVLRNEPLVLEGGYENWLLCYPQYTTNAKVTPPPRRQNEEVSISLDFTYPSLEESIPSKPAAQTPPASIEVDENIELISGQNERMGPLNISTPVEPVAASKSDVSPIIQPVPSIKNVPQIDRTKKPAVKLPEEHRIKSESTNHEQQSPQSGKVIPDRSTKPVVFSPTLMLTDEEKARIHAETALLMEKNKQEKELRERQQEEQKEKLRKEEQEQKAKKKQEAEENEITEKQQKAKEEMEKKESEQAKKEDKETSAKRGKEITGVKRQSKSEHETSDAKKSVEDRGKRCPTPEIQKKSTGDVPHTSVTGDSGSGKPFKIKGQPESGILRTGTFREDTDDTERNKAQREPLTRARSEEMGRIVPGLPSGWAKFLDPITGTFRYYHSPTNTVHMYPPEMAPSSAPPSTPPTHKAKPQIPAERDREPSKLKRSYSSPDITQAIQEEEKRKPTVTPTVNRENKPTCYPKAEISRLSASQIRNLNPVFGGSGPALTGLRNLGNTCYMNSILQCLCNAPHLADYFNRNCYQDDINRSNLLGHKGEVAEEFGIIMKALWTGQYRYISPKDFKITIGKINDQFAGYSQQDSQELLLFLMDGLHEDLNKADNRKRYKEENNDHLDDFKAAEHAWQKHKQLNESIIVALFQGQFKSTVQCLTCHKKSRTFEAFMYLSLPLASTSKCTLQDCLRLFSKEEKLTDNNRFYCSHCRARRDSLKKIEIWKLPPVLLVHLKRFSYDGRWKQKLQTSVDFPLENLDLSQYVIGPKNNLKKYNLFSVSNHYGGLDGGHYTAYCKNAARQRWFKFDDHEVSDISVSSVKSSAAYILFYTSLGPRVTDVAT
Method in brief: as §1

USP9X = USP9X (UniProt Q93008)
USP9X, sequence (Q93008 whole entry): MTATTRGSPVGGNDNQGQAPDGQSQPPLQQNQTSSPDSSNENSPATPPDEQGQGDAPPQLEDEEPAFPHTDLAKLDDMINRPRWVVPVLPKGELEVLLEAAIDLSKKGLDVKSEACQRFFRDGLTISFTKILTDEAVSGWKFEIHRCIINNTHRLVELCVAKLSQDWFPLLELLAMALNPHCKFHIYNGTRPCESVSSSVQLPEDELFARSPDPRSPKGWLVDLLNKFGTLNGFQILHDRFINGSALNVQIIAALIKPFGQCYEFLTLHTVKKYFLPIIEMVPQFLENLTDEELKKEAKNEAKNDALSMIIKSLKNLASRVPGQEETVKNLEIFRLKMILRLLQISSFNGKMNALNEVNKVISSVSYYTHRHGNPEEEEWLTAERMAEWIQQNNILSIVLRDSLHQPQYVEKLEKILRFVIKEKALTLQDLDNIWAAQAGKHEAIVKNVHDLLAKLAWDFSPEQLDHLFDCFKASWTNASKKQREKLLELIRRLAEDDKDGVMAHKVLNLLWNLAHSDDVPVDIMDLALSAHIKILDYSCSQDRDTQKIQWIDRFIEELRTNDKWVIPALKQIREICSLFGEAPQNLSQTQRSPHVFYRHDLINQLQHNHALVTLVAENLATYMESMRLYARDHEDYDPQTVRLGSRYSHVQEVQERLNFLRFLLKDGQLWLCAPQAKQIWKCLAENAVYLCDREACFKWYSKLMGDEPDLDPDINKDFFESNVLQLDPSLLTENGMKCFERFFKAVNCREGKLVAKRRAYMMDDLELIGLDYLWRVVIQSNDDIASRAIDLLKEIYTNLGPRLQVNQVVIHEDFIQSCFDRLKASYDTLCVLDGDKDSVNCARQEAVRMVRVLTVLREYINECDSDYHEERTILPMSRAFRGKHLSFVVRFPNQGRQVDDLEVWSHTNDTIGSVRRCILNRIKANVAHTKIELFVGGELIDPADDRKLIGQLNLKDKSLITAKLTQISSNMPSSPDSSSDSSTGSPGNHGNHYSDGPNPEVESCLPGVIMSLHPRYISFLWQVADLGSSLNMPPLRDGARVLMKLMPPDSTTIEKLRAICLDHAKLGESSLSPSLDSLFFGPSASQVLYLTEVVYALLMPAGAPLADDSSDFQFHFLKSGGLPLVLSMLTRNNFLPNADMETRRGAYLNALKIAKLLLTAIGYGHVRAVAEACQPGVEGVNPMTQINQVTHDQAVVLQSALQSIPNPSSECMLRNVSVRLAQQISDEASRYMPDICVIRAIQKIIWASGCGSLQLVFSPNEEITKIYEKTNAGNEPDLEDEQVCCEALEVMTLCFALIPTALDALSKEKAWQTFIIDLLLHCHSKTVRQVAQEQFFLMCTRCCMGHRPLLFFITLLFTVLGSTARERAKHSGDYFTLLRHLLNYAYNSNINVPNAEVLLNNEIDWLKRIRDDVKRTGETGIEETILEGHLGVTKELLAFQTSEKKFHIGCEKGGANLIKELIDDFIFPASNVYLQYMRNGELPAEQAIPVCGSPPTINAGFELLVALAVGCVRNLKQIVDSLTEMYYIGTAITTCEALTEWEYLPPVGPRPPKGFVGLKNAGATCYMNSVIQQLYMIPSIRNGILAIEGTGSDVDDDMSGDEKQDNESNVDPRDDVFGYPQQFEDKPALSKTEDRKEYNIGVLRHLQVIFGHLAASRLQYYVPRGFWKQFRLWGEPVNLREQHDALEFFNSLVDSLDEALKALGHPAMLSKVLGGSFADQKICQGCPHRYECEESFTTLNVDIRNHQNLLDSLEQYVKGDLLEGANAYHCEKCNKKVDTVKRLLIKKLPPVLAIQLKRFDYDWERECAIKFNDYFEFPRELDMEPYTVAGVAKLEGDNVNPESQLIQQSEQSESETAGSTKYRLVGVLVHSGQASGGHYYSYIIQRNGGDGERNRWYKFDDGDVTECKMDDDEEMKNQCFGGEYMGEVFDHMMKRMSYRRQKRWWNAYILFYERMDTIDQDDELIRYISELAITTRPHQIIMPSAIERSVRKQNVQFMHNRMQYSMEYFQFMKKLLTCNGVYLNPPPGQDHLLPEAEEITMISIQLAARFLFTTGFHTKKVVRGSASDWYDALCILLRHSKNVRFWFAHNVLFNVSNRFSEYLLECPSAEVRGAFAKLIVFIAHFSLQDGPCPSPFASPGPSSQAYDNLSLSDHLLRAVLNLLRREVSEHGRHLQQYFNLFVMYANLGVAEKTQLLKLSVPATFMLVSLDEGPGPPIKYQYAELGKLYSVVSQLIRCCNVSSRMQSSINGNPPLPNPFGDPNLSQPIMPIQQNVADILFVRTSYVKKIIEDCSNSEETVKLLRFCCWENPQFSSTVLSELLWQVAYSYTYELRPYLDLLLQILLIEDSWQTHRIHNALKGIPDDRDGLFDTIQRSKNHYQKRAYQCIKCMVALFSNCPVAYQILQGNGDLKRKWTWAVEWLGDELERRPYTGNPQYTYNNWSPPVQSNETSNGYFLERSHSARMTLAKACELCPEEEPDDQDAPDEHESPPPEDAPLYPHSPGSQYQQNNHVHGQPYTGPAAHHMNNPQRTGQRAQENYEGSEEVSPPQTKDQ
Method in brief: as §1

UniProt O00487 = biological target: UniProt O00487
UniProt O00487, sequence (O00487 whole entry): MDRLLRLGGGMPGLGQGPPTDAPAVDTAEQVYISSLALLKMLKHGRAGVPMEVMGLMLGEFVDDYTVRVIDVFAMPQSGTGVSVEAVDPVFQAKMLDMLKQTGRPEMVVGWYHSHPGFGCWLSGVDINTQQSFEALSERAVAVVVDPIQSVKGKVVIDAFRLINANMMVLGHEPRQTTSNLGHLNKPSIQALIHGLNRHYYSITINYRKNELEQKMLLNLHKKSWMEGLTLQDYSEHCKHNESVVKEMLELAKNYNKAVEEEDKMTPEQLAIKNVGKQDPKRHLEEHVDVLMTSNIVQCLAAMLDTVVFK
Method in brief: as §1

Measured: log2 ratio of Biotin-Ahx-Ub-VS probe labelling

O=C(CCl)NCc1ccc(N2CCOCC2)nc1
inactive: USP42 -0.0847 | USP46 0.0882 | USP47 -0.466 | USP48 -0.188 | USP5 -0.217 | USP54 0.658 | USP7 -0.147 | USP8 -0.289 | USP9X -0.26 | UniProt O00487 -0.226

Reference: the supplement of paper PMC11732987, “Enantioselective OTUD7B fragment discovery through chemoproteomics screening and high-throughput optimisation” (Communications Chemistry, 2025)
